Holding throughout (assay): NCI-60 one-dose screen, 48 h (100 = growth as untreated, 0 = no growth, -100 = all killed)
The test system of one test is NCI-H226 lung. Conditions: 10 µM.
For a further test, the system named is HOP-62 NSCLC. Conditions: 10 µM unless noted.
The next test concerns NCI-H460 lung. As to conditions: 10 µM unless noted.
Another test has as its system NCI-H522 lung. Conditions: 10 µM.
The test system of another test is A549/ATCC NSCLC. Conditions: 10 µM unless noted.
The next test has as its system 786-0 renal. As to conditions: 10 µM unless noted.
A further test has as its system COLO 205 colon. As to conditions: 10 µM unless noted.
The next test relates to NCI-H322M lung. Conditions: 10 µM unless noted.
In a further test the test system is HOP-92 NSCLC. Conditions: 10 µM unless noted.

Consider 16 molecules from PubChem BioAssay (NCI).

About 83,000 compounds went through this panel and 20% of them were active in at least one assay; those are over-represented in the sample as a whole.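 Percent growth is the endpoint: 0 to 100 indicates growth inhibition (40 means 60% inhibition), 0 means no net growth, and negative values indicate cell death.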 Unmarked numbers belong to inactive results. Active and inactive are the calls of the source. The calls were made as follows: active = growth percent below 10; inactive = the rest.

For `CSc1nnc(-c2sc3nnc(-c4ccccc4)c(-c4ccccc4)c3c2O)o1`, the growth with NCI-H226 lung was 87.7%; in the test on HOP-62 NSCLC it was 71.1%; with NCI-H460 lung, 56.7%; with NCI-H522 lung, 96.6%; in the test with A549/ATCC NSCLC, 80.5%; in the test on 786-0 renal it was 88.7%. The growth in the test on COLO 205 colon is 110%.

As for `CC(=O)OC[C@]1(C)C=C2C(=O)[C@](C)(O)C3(CC3)C(C)=C2[C@H]1OC(C)=O`, the growth is 98.5% in the test with NCI-H322M lung; 53.7% with HOP-62 NSCLC; 95.1% with NCI-H460 lung; 122% in the test with HOP-92 NSCLC; 71.1% in the test on NCI-H522 lung; 100% with A549/ATCC NSCLC. Also, the growth with 786-0 renal was 87.8%.

With `COc1nc2c(cc1S(=O)(=O)c1ccccc1)CCc1c-2cnn1-c1cccc(Cl)c1`, the growth was 80.3% in the test on NCI-H226 lung; 90.7% in the test on HOP-62 NSCLC; 80.6% in the test with NCI-H460 lung; 46.6% in the test with HOP-92 NSCLC; 75.6% with NCI-H522 lung; 66.2% in the test with A549/ATCC NSCLC. In addition, the growth in the test on 786-0 renal is 72.8%; in the test with COLO 205 colon, 103%.

For the molecule `COC(=O)c1c2c(c(C)[n+]([O-])c1C)C(=O)C=C(NCc1ccc(Cl)cc1)C2=O`, the growth with NCI-H322M lung was -7.11% (active); in the test on HOP-62 NSCLC, 2.25% (active); in the test on NCI-H460 lung, 0.382% (active); in the test on HOP-92 NSCLC it was -27.9% (active); with NCI-H522 lung, -15.1% (active); in the test with A549/ATCC NSCLC, -16.5% (active). The growth with 786-0 renal is 7.94% (active).

With `COc1nc2c(cc1S(=O)(=O)c1ccccc1)CCc1c-2cnn1-c1ccccc1Cl`, the growth in the test on NCI-H226 lung was 51.8%; in the test on HOP-62 NSCLC, 69.9%; in the test with HOP-92 NSCLC, -1.3% (active); in the test on NCI-H522 lung, 15.3%; in the test with A549/ATCC NSCLC, 47.1%; with 786-0 renal, 51.6%. Further, the growth in the test on COLO 205 colon is 70.4%.

As to `O=C1c2ccccc2-c2cn(Cc3ccccc3)c3cccc(c23)C1c1cccnc1` (stereo not drawn), the growth in the test on NCI-H322M lung was 54%; with HOP-62 NSCLC, 36%; in the test on NCI-H460 lung, 23.2%; in the test with HOP-92 NSCLC, 76.8%; with NCI-H522 lung, -12.4% (active); in the test with A549/ATCC NSCLC it was 42.2%. Besides, in the test with 786-0 renal, the growth was 52.2%.

As for `Cc1nc2cc(Nc3nc(Cl)nc(Nc4ccc(F)cc4)n3)ccc2n1Cc1ccccc1`, the growth was 80.5% in the test on NCI-H226 lung; 88.4% in the test on HOP-62 NSCLC; 88% with NCI-H460 lung; 50.7% with HOP-92 NSCLC; -69.8% (active) with NCI-H522 lung; 86.7% in the test with A549/ATCC NSCLC. For the same molecule, the growth was 33% with 786-0 renal and 109% with COLO 205 colon.

With `COc1ccc(-n2ncc3c4nc(OC)c(S(=O)(=O)c5ccccc5)cc4ccc32)cc1`, the growth in the test on NCI-H226 lung is 45.3%; with HOP-62 NSCLC it was 47.5%; in the test on NCI-H460 lung it was 78.9%; in the test with HOP-92 NSCLC it was 26.7%; in the test with NCI-H522 lung, 61.3%; with A549/ATCC NSCLC, 71.3%. Besides, the growth is 47.2% with 786-0 renal and 96.6% with COLO 205 colon.

For `CN1CCN(CCCn2c3c(sc4ncccc43)c(=O)n3nnc(-c4ccccc4)c23)CC1`, the growth in the test with NCI-H226 lung is 96.2%; in the test with HOP-62 NSCLC, -75.8% (active); in the test with NCI-H460 lung, -70.7% (active); with HOP-92 NSCLC, 59.6%; in the test with NCI-H522 lung, -73.5% (active); with A549/ATCC NSCLC, -74.7% (active). Besides, the values for the growth with 786-0 renal and in the test with COLO 205 colon were 95.4% and 63.6%, respectively.

With `O=C(O)CCN1CCN(c2cccc(Cl)c2)CC1`, the growth in the test on NCI-H226 lung was 104%; in the test with HOP-62 NSCLC, 97%; in the test on NCI-H460 lung, 106%; in the test on HOP-92 NSCLC, 110%; in the test on NCI-H522 lung, 127%; in the test on A549/ATCC NSCLC, 95.9%. For the same molecule, the results for the growth in the test on 786-0 renal and in the test on COLO 205 colon were 104% and 111%, respectively.

Take `ONc1nc(NO)c2[nH]cnc2n1`: the growth with NCI-H226 lung is 82.8%; with HOP-62 NSCLC, 83.9%; with HOP-92 NSCLC, 80.8%; in the test on NCI-H522 lung, 97%; in the test on A549/ATCC NSCLC, 101%; with 786-0 renal it was 86.9%. In addition, the growth with COLO 205 colon was 112%.

As to `N#CCCN1CCN(CCC#N)C1=S`, the growth with NCI-H226 lung was 112%; with HOP-62 NSCLC it was 108%; with NCI-H460 lung, 103%; in the test on A549/ATCC NSCLC, 97.4%; in the test with 786-0 renal, 105%; in the test with COLO 205 colon it was 105%.

Turning to `CCOC(=O)c1cc2c(n(C)c1=O)-c1cnn(-c3ccc(OC)cc3)c1CC2`, the growth in the test on NCI-H226 lung was 107%; in the test on HOP-62 NSCLC, 108%; in the test on HOP-92 NSCLC, 104%; with NCI-H522 lung, 83.3%; in the test on A549/ATCC NSCLC, 98.2%; with 786-0 renal, 101%. Moreover, in the test with COLO 205 colon, the growth is 109%.

For the molecule `Cc1ccc2c(N/N=C\c3ccco3)cc(C)nc2n1`, the growth in the test with NCI-H226 lung is 77.6%; with HOP-62 NSCLC, 83.3%; with NCI-H460 lung it was 34.1%; in the test with HOP-92 NSCLC, 40.4%; in the test on NCI-H522 lung, 88.6%; in the test on A549/ATCC NSCLC, 46.4%. The growth was 49.2% with 786-0 renal and 8.81% (active) in the test with COLO 205 colon.

Consider `COc1ncc(F)c(OC)n1`, for which the growth in the test with NCI-H226 lung was 101%; in the test on HOP-62 NSCLC, 94.3%; in the test on NCI-H460 lung it was 108%; with HOP-92 NSCLC, 87%; in the test on NCI-H522 lung it was 97.5%; in the test with A549/ATCC NSCLC, 99.8%. The growth with 786-0 renal was 102%; with COLO 205 colon, 110%.

Take `COc1cccc(OC(=O)c2ccccc2)c1OC(=O)c1ccccc1`: the growth is 109% in the test with NCI-H226 lung; 61.7% in the test on HOP-62 NSCLC; 81.6% in the test with NCI-H460 lung; 40% with HOP-92 NSCLC; 78% in the test with A549/ATCC NSCLC; 101% in the test on 786-0 renal. The growth in the test on COLO 205 colon was 108%.
